{"source": "PubChem BioAssay (Tox21)", "note": "Values without a mark were called inactive. Active and inactive are the calls of the source. The call rests on the fitted dose curve. On the % scale 0 is the no-effect control and ±100 the full control effect.", "data": [{"assay": "qHTS assay to identify small molecule agonists of the sonic hedgehog signaling (Shh) pathway (AID 1259368);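 further: NIH/3T3-derived 3T3Gli1-Luc cells carrying a stable Gli1-driven firefly luciferase reporter; nearly all actives have a fitted effect of over 15% in size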", "conditions": "NIH/3T3 Gli1-Luc reporter, luciferase, 24 h; series mostly up to 92.4 µM; activity change: at the top concentration", "from_the_text": "National Center for Advancing Translational Sciences [NCATS]\nNIH Chemical Genomics Center [NCGC]\nU.S. Environmental Protection Agency [EPA]\nNational Institutes of Environmental Health Sciences [NIEHS]\nNational Toxicology Program [NTP]\nThe sonic hedgehog (Shh) pathway is essential for normal embryonic development. Dysregulation of the Shh pathway can cause severe developmental defects in organs. Therefore chemicals that interfere with the pathway are potential developmental toxicants. A cell line designated 3T3Gli1-Luc (DMB/OARSA/CFSAN/FDA, Laurel, MD), a NIH/3T3 derived clone containing stably integrated Gli1-Luc reporter is used to detect chemical interference of the Shh pathway, by changes in the expression of the firefly Luc gene under the control of the Gli1 transcriptional response element. This cell line was used to screen Tox21 libraries for identifying and prioritizing the potential developmental toxicants that interfere Shh pathway.\n3T3 Gli1-Luc cells were dispensed at 2,000 per well in 5uL of culture medium into white solid bottom 1536-well plates (Greiner Bio-One, Monroe, NC) using a Multidrop Combi (Thermo Scientific, Waltham, MA) dispenser. The assay plates were incubated at 37 C and 5% CO2 for 4hr, and then 23nL of compounds dissolved in DMSO and positive control were transferred using a Pintool station (Wako, San Diego, CA). The assay plates were incubated at 37C and 5% CO2 for 24hr. For luciferase read, 4uL of Amplite Luciferase reporter gene assay reagent (AAT Bioquest, Inc. Sunnyvale, CA) was added to each well of the assay plates using Flying Reagent Dispenser (FRD, Aurora Discovery, San Diego, CA) and incubated at room temperature for 30min. The luminescence signal was measured using a ViewLux plate reader (Perkin Elmer, Shelton, CT).", "values": [{"smiles": "CCc1nn(C)c(C(=O)NCc2ccc(C(C)(C)C)cc2)c1Cl", "activity change": "-9.21%"}, {"smiles": "BrCC(Br)c1ccccc1", "note": "(stereo not given)", "activity change": "0.521%"}, {"smiles": "N#Cc1ccccc1N", "activity change": "0.867%"}, {"smiles": "N#CCc1ccc(Cl)cc1", "activity change": "-0.482%"}, {"smiles": "O=c1ssc(Cl)c1Cl", "activity change": "-15.6%"}, {"smiles": "O=C(O)COc1nc(Cl)c(Cl)cc1Cl", "activity change": "-0.236%"}, {"smiles": "N#Cc1ccc(O)cc1", "activity change": "-1.76%"}, {"smiles": "C[C@]12CC[C@H]3[C@@H](CCC4=CC(=O)CC[C@@]43C)[C@@H]1CC[C@@H]2O", "activity change": "-5.17%"}, {"smiles": "CCS(=O)(=O)c1cccnc1S(=O)(=O)NC(=O)Nc1nc(OC)cc(OC)n1", "activity change": "1.84%"}, {"smiles": "BrCBr", "activity change": "-0.0462%"}, {"smiles": "Clc1ccc(C(c2ccc(Cl)cc2)C(Cl)(Cl)Cl)cc1", "Potency": "inactive"}, {"smiles": "O=c1oc2ccccc2c(O)c1Cc1c(O)c2ccccc2oc1=O", "activity change": "-2.61% [at 42.5 µM, stronger effect = higher value]"}, {"smiles": "CCCN(CCC)CCc1c[nH]c2ccccc12", "activity change": "-0.399%"}, {"smiles": "C[C@]12CC[C@H](O)C[C@H]1CC[C@@H]1[C@@H]2C[C@@H](O)[C@]2(C)[C@@H](C3=CC(=O)OC3)CC[C@]12O", "activity change": "-0.592%"}, {"smiles": "O=C(CBr)c1ccc(O)cc1", "activity change": "0.278%"}, {"smiles": "CC(C)C1CCC(Cc2ccc(Cl)cc2)C1(O)Cn1cncn1", "note": "(stereo not given)", "activity change": "-15.3%"}, {"smiles": "c1ccc2c(c1)OCC(C1=NCCN1)O2", "note": "(stereo not given)", "activity change": "-3.93% [at 42.5 µM, stronger effect = higher value]"}, {"smiles": "CCOP(=S)(OCC)SCCS(=O)(=O)CC", "activity change": "-1.1%"}, {"smiles": "CC1(C)CC/C(=C/c2ccc(Cl)cc2)C1(O)Cn1cncn1", "note": "(stereo not given)", "activity change": "-14%"}, {"smiles": "CCOCCOC(C)=O", "activity change": "4.02%"}, {"smiles": "CC(C)(c1ccc(O)c(-c2ccccc2)c1)c1ccc(O)c(-c2ccccc2)c1", "activity change": "-10.2%"}, {"smiles": "CC(C)CC(C)(c1ccc(O)cc1)c1ccc(O)cc1", "Potency": "inactive"}, {"smiles": "CC(C)(O)c1cnn2c(-c3ccc(F)c(-c4c(F)cccc4C#N)c3)cnc2n1", "activity change": "-6.05%"}, {"smiles": "COc1cccc2c1C(=O)c1c(O)c3c(c(O)c1C2=O)C[C@@](O)(C(=O)CO)CC3OC1CC(N2CCOC(OC)C2)C(O)C(C)O1", "note": "(stereo not given in full)", "activity change": "-6.94% [at 42.5 µM, stronger effect = higher value]"}, {"smiles": "C[C@]12Cc3nonc3C[C@@H]1CC[C@@H]1[C@@H]2CC[C@@]2(C)[C@H]1CC[C@]2(C)O", "activity change": "0.263% [at 42.5 µM, stronger effect = higher value]"}, {"smiles": "NC(=O)CCl", "activity change": "0.307%"}, {"smiles": "[CH3][Hg][Cl]", "activity change": "-10.3%"}, {"smiles": "O=[N+]([O-])c1ccc(Oc2ccc(C(F)(F)F)cc2[N+](=O)[O-])cc1", "activity change": "0.823%"}, {"smiles": "O=C1NCN(c2ccccc2)C12CCN(CC1COc3ccccc3O1)CC2", "note": "(stereo not given)", "activity change": "-1.67% [at 42.5 µM, stronger effect = higher value]"}, {"smiles": "CCOc1cc(C(C)(C)C)ccc1C1COC(c2c(F)cccc2F)=N1", "note": "(stereo not given)", "activity change": "-4.23% [at 42.5 µM, stronger effect = higher value]"}, {"smiles": "Cc1cc(SCc2sc(-c3ccc(C(F)(F)F)c(F)c3)nc2C)ccc1OCC(=O)O", "activity change": "-6.83%"}, {"smiles": "O=C(O)C1C2CCC(O2)C1C(=O)O", "note": "(stereo not given)", "Potency": "inactive"}, {"smiles": "COS(=O)(=O)c1ccc(C)cc1", "activity change": "-0.362%"}, {"smiles": "C[C@H]1CC[C@@H]2[C@@H](C)[C@H]3[C@H](C[C@H]4[C@@H]5CC=C6CC(O[C@@H]7O[C@H](CO)[C@H](O)[C@H](O[C@@H]8O[C@H](CO)[C@@H](O)[C@H](O)[C@H]8O)[C@H]7O[C@H]7O[C@@H](C)[C@H](O)[C@@H](O)[C@H]7O)CC[C@]6(C)[C@H]5CC[C@]34C)N2C1", "note": "(stereo not given in full)", "activity change": "-20.1%"}, {"smiles": "COP(=O)(OC)SCn1c(=O)oc2cc(Cl)cnc21", "activity change": "-0.221%"}, {"smiles": "Cc1cc(N=Nc2ccccc2C)ccc1N", "Potency": "inactive"}, {"smiles": "O=C1c2ccccc2C(=O)C1C(=O)C(c1ccccc1)c1ccc(Cl)cc1", "note": "(stereo not given)", "activity change": "-10.7%"}, {"smiles": "ClCCN1CCOCC1", "activity change": "-0.126%"}, {"smiles": "CC(C)N1C(=O)N(c2ccccc2)CSC1=NC(C)(C)C", "activity change": "-5.15%"}, {"smiles": "Clc1ccc(C(c2ccccc2Cl)C(Cl)(Cl)Cl)cc1", "note": "(stereo not given)", "Potency": "inactive"}]}]}
